The molecules below were run against Catechol O-methyltransferase (Homo sapiens) (UniProt P21964) (assay: Confirmatory Screen for Target Class Profiling of Small Molecule Inhibitors of Methyltransferases (AID 1745852)). Conditions: MTase-Glo luminescence, SAH detection, recombinant enzyme; measured here: COMT max response; stronger effect = lower value.
Catechol O-methyltransferase (Homo sapiens), sequence (P21964 whole entry, looked up): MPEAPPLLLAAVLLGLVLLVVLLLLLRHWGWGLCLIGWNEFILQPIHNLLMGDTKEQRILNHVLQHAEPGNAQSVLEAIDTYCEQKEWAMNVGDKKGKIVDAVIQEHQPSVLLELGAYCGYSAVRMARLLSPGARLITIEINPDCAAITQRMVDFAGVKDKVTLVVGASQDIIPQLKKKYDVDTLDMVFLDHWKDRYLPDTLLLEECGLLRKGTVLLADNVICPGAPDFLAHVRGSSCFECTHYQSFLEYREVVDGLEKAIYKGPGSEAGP
Molecule `COCc1nc2nc(-c3ccccc3)c(-c3ccc(O)c(F)c3)cc2n1C` has an activity of -38%.
For `Cn1cc(CN2CCCC(COc3ccccc3C(=O)N3CCCCC3)C2)c2ccccc21` (centres undefined), the activity was 6.44%.
Molecule `O=C(Nc1ccc2c(N3CCOCC3)ncnc2c1)c1cccc(Cl)c1` has an activity of -10.9%.
With `FC(F)(F)c1cccc(-c2nccn3c(C4CN(Cc5ccc6cn[nH]c6c5)C4)ncc23)c1` the activity was 0.457%.
Work on `CC1CCCCC1NC(=O)C1(C)Cn2c(cc3sccc32)C(=O)N1Cc1ccc(Cl)cc1` (centres undefined) yielded an activity of -7.44%.
For `Cc1nc2cccnc2n1CC1CCCN(S(=O)(=O)c2ccc3c(c2)OCCO3)C1` (centres undefined), the activity was 2.68%.
`Cn1cnc(CN2CCNc3cc(Nc4ccccc4)ncc3C2)c1` was tested, and the activity was 7.14%.
`CC1(C)[C@H](Cc2cc(-c3ccccc3)on2)C[C@@H]1NCC1CC1` showed an activity of 1.83%.
`COc1ccc(CCNC(=O)c2ccc3c(=O)[nH]c4c(C(=O)NC5CCCC5)sc(=S)n4c3c2)cc1OC` gave an activity of -35.3%.
Molecule `COc1ccc2nc([C@H]3CCN(C4CCCCC4)C3)[nH]c2c1` has an activity of -5.45%.
`CCOCCCN1C(=O)c2cc3c(OC)ccc(OC)c3n2CC1(C)C(=O)NC1CCCCC1` (centres undefined) showed an activity of -8.08%.
With `O=C(NCc1ccc2c(c1)OCO2)c1sc(=S)n2c1[nH]c(=O)c1cc(Cl)ccc12` the activity was -44.1%.
`COc1cc2c(cc1O)NC(=O)CC2c1cn[nH]c1-c1cc(C)ccc1C` (centres undefined) gave an activity of -13.7%.
In the case of `FC(F)(F)c1ccnc(N2CC[C@H](c3nnc(-c4ccncc4)o3)C2)n1`, the activity is reported as 2.16%.
Work on `COC(=O)c1cc2n(n1)CC(C)(C(=O)NC1CCC(C)CC1)N(Cc1ccc(OC)cc1OC)C2=O` (centres undefined) yielded an activity of -11.6%.
For `O=C(NCCc1ccc(Cl)cc1)c1ccc2c(=O)[nH]c3c(C(=O)NCC4CCCO4)sc(=S)n3c2c1` (centres undefined), the activity was -36.2%.
With `COc1cccc([S+](=O)([O-])N2CCC3(C2)N=C(c2cccnc2)C(=O)N3)c1` (centres undefined) the activity was -6.05%.
`CCCCNC(=O)c1cccc(-c2cc(N3CCN(C)CC3)nc(N)n2)c1` gave an activity of -2.86%.
Work on `O=C(Nc1ccc2c(N3CCCCC3)ncnc2c1)c1ccccc1C(F)(F)F` yielded an activity of -15.7%.
`CCCN1CCn2c3c(c4cc(OC)ccc42)CCN=C31` gave an activity of -5.03%.
`COc1ccc(CCN2C(=O)c3cc4oc(C)cc4n3CC2(C)C(=O)NC2CCCCC2)cc1OC` (centres undefined) was tested, and the activity was -7.54%.
For `Cc1ccc2c(c1)c(-n1cccc1)c1n2CC(C)(C(=O)NCCC(C)C)N(Cc2cccnc2)C1=O` (centres undefined), the activity was 4.4%.
`c1ccc(CN2CCc3c(sc4ncnc(N5CCOCC5)c34)C2)cc1` was tested, and the activity was -7.7%.
For `O=C(Nc1ccc(F)c(Cl)c1)N1CCn2cccc2C1Cc1ccccc1` (centres undefined), the activity was -2.26%.

Reference: PubChem BioAssay (NCATS)
